PubChem BioAssay (NCI)
This is part of a sample that, as a whole, favours compounds with a hit. Of some 79,000 tested, about 15% had one in any assay. Cut-off read from the data, not from the text of the source: active = growth inhibition above about 70%; inactive = the rest. Where a SMILES comes first, the peptide text is derived from it. [ ]: non-standard residue; d: D form. The star is where a group is joined. Cbz = O=C(OCc1ccccc1)*; Aib = CC(C)(N)C(=O)O

Assays:
[1] = NCI Yeast Anticancer Drug Screen. Data for the rad50 strain (AID 155);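 note: 0% = growth of vehicle-only cultures of the same strain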; details: S. cerevisiae rad50 strain growth inhibition; at 50.0 µM; hits give high values
Summary of the method: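 Growth of the mutant yeast was measured after compound exposure and referenced to vehicle-treated cultures.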

[2] = NCI Yeast Anticancer Drug Screen. Data for the mec2-1 strain (AID 157); details: S. cerevisiae mec2-1 strain, at 50.0 µM, hits give high values
Summary of the method: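 Cells of the genetically defined mec2-1 yeast strain are incubated with test compound. Inhibition of growth is calculated against vehicle-treated controls.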

[3] = NCI Yeast Anticancer Drug Screen. Data for the sgs1 mgt1 strain (AID 161);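 note: 0% = growth of cultures given vehicle only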; details: S. cerevisiae sgs1 mgt1 strain, at 50.0 µM, hits give high values
Summary of the method: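 Genetically altered yeast, compound exposure, growth inhibition relative to vehicle.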

[4] = NCI Yeast Anticancer Drug Screen. Data for the cln2 rad14 strain (AID 165);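 note: 0% = growth equal to vehicle treated cultures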; details: S. cerevisiae cln2 rad14 strain, at 50.0 µM, hits give high values
Summary of the method: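 The screen exposed genetically defined yeast (cln2 rad14) to test compounds and scored growth inhibition relative to vehicle-treated controls.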

[5] = NCI Yeast Anticancer Drug Screen. Data for the bub3 strain (AID 167); details: S. cerevisiae bub3 mutant strain, at 50.0 µM, hits give high values
Summary of the method: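 Whole-cell yeast assay. The mutant strain was incubated with compounds, and growth inhibition was determined by comparison with vehicle-treated cells.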

[6] = NCI Yeast Anticancer Drug Screen. Data for the mlh1 rad18 strain (AID 175); details: S. cerevisiae mlh1 rad18 strain growth inhibition; at 50.0 µM; hits give high values
Summary of the method: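 Compound-treated yeast growth, normalised to vehicle controls. Strain bears defined DNA repair mutations.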

Measured: growth inhibition

NC(=O)C1C2CC3C(C2O)C31C(N)=O (configuration not stated)
inactive: [1] -13.1% | [2] -4% | [3] -14% | [4] -30.1% | [5] -12.9% | [6] -28.7%

COc1cc(Br)c(C=Nc2cccc3cc(OC)c(OC)cc23)cc1OC
inactive: [1] -0.9% | [2] -14.3% | [3] -9.9% | [4] 20.4% | [5] -27.1% | [6] -15.9%

CCOC(=O)c1ccc(NCc2ccc3nc(OC)c(OC)nc3c2)cc1
inactive: [1] -5.7% | [2] -20.5% | [3] -13.7% | [4] 14.9% | [5] 6.85% | [6] -19.4%

C/C=C/C=C/C(=O)CCC1(C)OC(=O)C(C)=C1O (configuration not stated)
inactive: [1] -0.9% | [2] 0.45% | [3] 2.4% | [4] -4.35% | [5] -3.45% | [6] 6.25%

CCCCCCCCCc1ccc(OC(=O)CCC)cc1
inactive: [1] 2.4% | [2] -22.6% | [3] -15.1% | [4] -50% | [5] -2.95% | [6] 20.7%

O=C(O)c1ccc(NC(NC(=O)C(C(F)(F)F)C(F)(F)F)(C(F)(F)F)C(F)(F)F)cc1
inactive: [1] 20.2% | [2] 14.4% | [3] 8.9% | [4] 1.2% | [5] 11.2% | [6] 14.4%

CCOC(=O)CSc1nc(N)c2c(-c3ccccc3)c3c(nc2n1)CCCC3
inactive: [1] -23.1% | [2] 11.1% | [3] 10.8% | [4] 33.1% | [5] 21.7% | [6] 17.7%

COc1ccc2ccc3c4c(c(=O)[nH]c3c2n1)CCC4
inactive: [1] 44% | [2] 28.8% | [3] 33.7% | [4] 2.55% | [5] 9.95% | [6] 30.9%

C=CCCCC1(c2ccccc2)C(=O)Oc2ccccc21 (configuration not stated)
inactive: [1] 29.6% | [2] 2.55% | [3] -0.55% | [4] 15.6% | [5] 12.8% | [6] -2.75%

CCCNC(=O)N(CCN(C)C)S(=O)(=O)c1ccc(Cl)cc1
inactive: [1] -38.9% | [2] -6.75% | [3] -13.6% | [4] -18.9% | [5] -21.1% | [6] -17.4%

CC(C)CC1NC(=S)N(c2ccccc2)C1=O (configuration not stated)
inactive: [1] -11% | [2] -18.4% | [3] -13.7% | [4] -10.1% | [5] -8.05% | [6] -24.7%

CCn1c2ccccc2n2c(=O)c3c(c(C#N)c12)CCCC3
inactive: [1] 4.6% | [2] 13.2% | [3] -30.1% | [4] -8.6% | [5] -33.9% | [6] -18.5%

CC(C)(NC(=O)C(C)(C)NC(=O)OCc1ccccc1)C(=O)O (Cbz-[Aib]-[Aib]-OH)
inactive: [1] 6.05% | [2] -3.6% | [3] 3.9% | [4] 14.1% | [5] 0.25% | [6] -64.5%

Cc1ccc(S(=O)(=O)/N=C/C=P(c2ccccc2)(c2ccccc2)c2ccccc2)cc1
inactive: [1] 11.4% | [2] 7.45% | [3] -22.1% | [4] -19% | [5] -2.1% | [6] -3.65%

O=C(O)c1ccccc1C(=O)c1ccc(Br)cc1
inactive: [1] 8.4% | [2] -20.7% | [3] 10.8% | [4] 14.6% | [5] -3.45% | [6] 10.1%

COC(=O)/C=C/c1ccc([N+](=O)[O-])cc1
inactive: [1] -6.3% | [2] -2.5% | [3] 20.9% | [4] -24% | [5] 8.15% | [6] -18.2%

CS/C(=N/N=C(\C)c1ccccn1)[Se][Se]/C(=N/N=C(\C)c1ccccn1)SC
inactive: [1] 15.7% | [2] -1% | [3] 15.6% | [4] 29.2% | [5] -2.5% | [6] 30.9%

Nc1ccc2[nH]c(=S)sc2c1
inactive: [1] 11.2% | [2] 16.4% | [3] -7.2% | [4] -1.6% | [5] -0.65% | [6] 3.35%

O=C(O)CSc1n[nH]c(-c2ccccc2O)n1
inactive: [1] -1.1% | [2] 2.5% | [3] 17.8% | [4] 17.5% | [5] 9.6% | [6] 7.25%

CC(=O)OC1[C@@H](OC(C)=O)[C@H](OC(C)=O)C2(CO2)[C@H](OC(C)=O)[C@H]1OC(C)=O (some centres not stated)
inactive: [1] -7.05% | [2] -4.45% | [3] -6.4% | [4] -29.6% | [5] -0.15% | [6] 12.8%

N#Cc1[nH]cnc1N
inactive: [1] -6.95% | [2] -5.95% | [3] -11.3% | [4] -37.5% | [5] 7.15% | [6] 4.3%

[N-]=[N+]=NC1OC(=O)C(Cl)=C1N=P(c1ccccc1)(c1ccccc1)c1ccccc1 (configuration not stated)
inactive: [1] 4.3% | [2] 11.3% | [3] 24.4% | [4] 9.6% | [5] 12.1% | [6] 23%

CCOC(=O)c1c(N=P(c2ccccc2)(c2ccccc2)c2ccccc2)nnc(-c2ccccc2)c1-c1ccccc1
inactive: [1] -36.4% | [2] -15.4% | [3] 10.9% | [4] 1.85% | [5] -6.55% | [6] 6.5%

COc1cccc(Nc2sc(C(=O)c3cc4cc(Cl)ccc4o3)c(N)c2C#N)c1
inactive: [1] -11.1% | [2] -8.65% | [3] -20.6% | [4] -2.75% | [5] -3.55% | [6] -7.55%

[B-]([C+]1CCCCC1)N1C=CC=CC1
inactive: [1] 1.2% | [2] 1.4% | [3] 15.7% | [4] -4.75% | [5] 4.95% | [6] -2.1%

Cc1ccc(S(=O)(=O)CCCCS(=O)(=O)c2ccc(C)cc2)cc1
inactive: [1] 1.8% | [2] 4.35% | [3] -7.1% | [4] -62.4% | [5] -27.2% | [6] 2.3%

NC(=O)COc1ccc(Cl)cc1Cl
inactive: [1] 16.6% | [2] -0.5% | [3] 28.4% | [4] -0.4% | [5] 5.7% | [6] 20%

O=C(O)c1ccnc2c(S(=O)(=O)O)cccc12
inactive: [1] 14.7% | [2] -2.05% | [3] -0.95% | [4] -35.5% | [5] 3.25% | [6] 12.4%

Cc1cc(N)ccc1N=Nc1ccc(S(=O)(=O)CCOS(=O)(=O)O)cc1
inactive: [1] 10.9% | [2] -7.5% | [3] -6.8% | [4] -4.65% | [5] -37.1% | [6] -74.7%

Oc1ccc(Br)cc1CNC1CCCCC1
inactive: [1] 58.5% | [2] 31.8% | [3] 61.1% | [4] -9.9% | [5] 27.1% | [6] 24.1%

Cc1cnc(SC(C)(C)C)c(C)c1
inactive: [1] -0.2% | [2] -20.2% | [3] -8.55% | [4] -68.6% | [5] 12.9% | [6] -10.5%

S=c1cc(-c2ccccc2)oc2ccccc12
inactive: [1] 9.35% | [2] 10.8% | [3] -1.1% | [4] 6.85% | [5] 4.85% | [6] -2.8%

Nc1[nH]c(=S)[nH]c(=O)c1N=Nc1c(Br)cc(S(N)(=O)=O)cc1Br
inactive: [1] 4.65% | [2] -15.9% | [3] -24.1% | [4] -24.9% | [5] 9.2% | [6] 0.25%

COC1OC(C(C)O)C(O)C(O)C1O (configuration not stated)
inactive: [1] 23.6% | [2] 19% | [3] 10.2% | [4] 14.9% | [5] 4.65% | [6] 1.5%

O=C(CI)NCC(O)CNC(=O)CI
inactive: [1] 16.9% | [2] 13.9% | [3] 18% | [4] 27.6% | [5] 9.2% | [6] 36.5%

CC(=O)Nc1cccc(NC(C)=O)c1
inactive: [1] 0.4% | [2] 4.55% | [3] 5.1% | [4] -17.9% | [5] -1.05% | [6] 11.2%

Cc1ccc(S(=O)(=O)/C(C#N)=C\N2CC(=O)NC2=S)cc1
inactive: [1] -20.1% | [2] -21.1% | [3] -23.2% | [4] -10.3% | [5] -13.9% | [6] -25.6%

S=C(S)N(Cc1ccccc1)Cc1ccccc1 (tested in a mixture with another compound)
inactive: [1] 2.85% | [2] 0.7% | [3] 3.7% | [4] -18.8% | [5] 12.8% | [6] -2.05%

CC(=O)OCCOCNC(=S)NN
inactive: [1] -7.55% | [2] 7.8% | [3] 11.2% | [4] -16.3% | [5] -3.95% | [6] -4.8%

NCCCN(CCCCN(CCCN)C(=O)OCc1ccccc1)C(=O)OCc1ccccc1
inactive: [1] 6.85% | [2] -13.1% | [3] -18.9% | [4] 8.55% | [5] 1.2% | [6] -55.9%

Oc1ccc(Cl)cc1CC(=S)N1CCOCC1
inactive: [1] 11.1% | [2] 1.3% | [3] 0.45% | [4] -10.4% | [5] 3.4% | [6] -3.9%

CC(O)COC(C)COC(C)c1ccccc1 (configuration not stated)
inactive: [1] 1.6% | [2] 0.3% | [3] -4% | [4] -2.35% | [5] 2.2% | [6] 4.65%
